Results as given in PubChem BioAssay (NCI).
This is part of a sample that, as a whole, favours compounds with a hit. Of some 79,000 tested, about 15% had one in any assay. Calls of active or inactive are those of the source. Cut-off read from the data, not from the text of the source: active = growth inhibition above about 70%; inactive = the rest.

Experiments:
[1] = NCI Yeast Anticancer Drug Screen. Data for the rad52 strain (AID 147);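 note: 0% = growth of vehicle-treated control cultures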; settings: S. cerevisiae rad52 mutant growth inhibition, hits give high values
How it was run: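 The repair-mutant yeast strain was incubated with compounds, then growth was read and inhibition derived relative to vehicle.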

[2] = NCI Yeast Anticancer Drug Screen. Data for the wt1 strain (AID 149);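 note: 0% = growth of vehicle-treated wt1 cultures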; settings: S. cerevisiae wt1 strain (SPY 50644) growth inhibition, hits give high values
How it was run: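 wt1 strain grown with compound or vehicle; inhibition taken from the growth difference.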

[3] = NCI Yeast Anticancer Drug Screen. Data for the rad50EPP+ strain (AID 151);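 note: 0% = growth of vehicle-treated control cultures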; settings: S. cerevisiae rad50 mutant strain, hits give high values
How it was run: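 Vehicle-normalised growth inhibition; rad50EPP+ yeast strain, altered in DNA damage repair, compound-treated.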

[4] = NCI Yeast Anticancer Drug Screen. Data for the mgt1 strain (AID 153); settings: S. cerevisiae mgt1 mutant growth inhibition, hits give high values
How it was run: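 Vehicle-normalized growth inhibition is determined in mgt1 yeast, a strain selected for a defined alteration in DNA repair or cell cycle control.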

[5] = NCI Yeast Anticancer Drug Screen. Data for the rad50 strain (AID 155);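 note: 0% = growth of vehicle-only cultures of the same strain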; settings: S. cerevisiae rad50 strain growth inhibition, hits give high values
How it was run: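 DNA repair mutant yeast, compound exposure, growth read-out; inhibition is taken relative to vehicle.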

[6] = NCI Yeast Anticancer Drug Screen. Data for the mec2-1 strain (AID 157); settings: S. cerevisiae mec2-1 strain, hits give high values
How it was run: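 Mutant yeast (mec2-1) grown with compound; growth inhibition relative to vehicle control reported.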

[7] = NCI Yeast Anticancer Drug Screen. Data for the rad14 strain (AID 159);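 note: 0% = growth of vehicle-treated control cultures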; settings: S. cerevisiae rad14 strain growth inhibition, hits give high values
How it was run: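 DNA repair-defective yeast, compound-exposed; % growth inhibition derived by comparison with vehicle-treated controls.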

[8] = NCI Yeast Anticancer Drug Screen. Data for the sgs1 mgt1 strain (AID 161);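 note: 0% = growth of cultures given vehicle only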; settings: S. cerevisiae sgs1 mgt1 strain, hits give high values
How it was run: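 Percent growth inhibition was derived by comparing compound-exposed mutant yeast with vehicle-exposed cultures. The strain carries alterations in DNA damage repair.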

[9] = NCI Yeast Anticancer Drug Screen. Data for the CLN2oe strain (AID 163);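 note: 0% = growth of vehicle-only control cultures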; settings: S. cerevisiae CLN2oe strain, hits give high values
How it was run: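 Compounds are applied to yeast harbouring a defined cell-cycle control change; reduced growth compared with vehicle-treated controls gives the value.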

[10] = NCI Yeast Anticancer Drug Screen. Data for the cln2 rad14 strain (AID 165);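 note: 0% = growth equal to vehicle treated cultures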; settings: S. cerevisiae cln2 rad14 strain, hits give high values
How it was run: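 Readout is yeast growth inhibition versus vehicle-treated controls, using a strain with cln2 and rad14 alterations exposed to compound.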

[11] = NCI Yeast Anticancer Drug Screen. Data for the bub3 strain (AID 167); settings: S. cerevisiae bub3 mutant strain, hits give high values
How it was run: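 In this screen, a yeast mutant lacking normal mitotic checkpoint function is challenged with compound. Relative growth versus vehicle gives the inhibition value.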

[12] = NCI Yeast Anticancer Drug Screen. Data for the wt2 strain (AID 169);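 note: 0% = growth of vehicle-treated yeast cultures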; settings: S. cerevisiae wt2 strain growth inhibition, hits give high values
How it was run: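 Against vehicle-treated controls, the growth of yeast exposed to each compound was compared, and the inhibition was recorded.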

[13] = NCI Yeast Anticancer Drug Screen. Data for the mlh1 strain (AID 171);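 note: 0% = growth of vehicle-treated control cultures of the same strain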; settings: S. cerevisiae mlh1 strain growth inhibition, hits give high values
How it was run: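 Measured: yeast growth. Reference: vehicle-treated controls. Organism: strain with a defined alteration affecting DNA damage repair or cell cycle control, treated with compound.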

[14] = NCI Yeast Anticancer Drug Screen. Data for the sgs1 strain (AID 173);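 note: 0% = growth of vehicle-only control cultures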; settings: S. cerevisiae sgs1 mutant, hits give high values
How it was run: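 Each compound was added to cultures of the altered yeast strain. Growth was recorded, and inhibition was derived by comparison with vehicle controls.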

[15] = NCI Yeast Anticancer Drug Screen. Data for the mlh1 rad18 strain (AID 175); settings: S. cerevisiae mlh1 rad18 strain growth inhibition, hits give high values
How it was run: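 Genetically defined yeast (DNA repair-deficient) exposed to compounds; growth inhibition determined relative to vehicle.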

[16] = NCI Yeast Anticancer Drug Screen. Data for the rad18 strain (AID 177); settings: S. cerevisiae rad18 mutant growth inhibition, hits give high values
How it was run: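 Vehicle-treated cultures served as the baseline for scoring compound-induced growth inhibition in DNA-repair-mutant yeast.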

[17] = at 5.0 µM (retest, dose inferred, filed as 0.5)
[18] = at 50.0 µM (retest, dose inferred, filed as 5.0)

Measured: growth inhibition

CCOP(=O)(OCC)/C(C#N)=C/c1cccc(Oc2ccccc2)c1
active: [1]; at 33.0 µM 95% | [1]; at 100.0 µM 96% | [2]; at 33.0 µM 96% | [2]; at 100.0 µM 97% | [4]; at 33.0 µM 95% | [4]; at 100.0 µM 96% | [5]; at 33.0 µM 96% | [5]; [18] 96% | [5]; at 50.0 µM 90.2% | [5]; at 100.0 µM 96% | [6]; at 33.0 µM 97% | [6]; [18] 98% | [6]; at 50.0 µM 93.5% | [6]; at 100.0 µM 98% | [7]; at 33.0 µM 94% | [7]; at 100.0 µM 96% | [8]; [18] 96% | [8]; at 50.0 µM 91.2% | [9]; at 33.0 µM 97% | [9]; at 100.0 µM 97% | [10]; [18] 97% | [10]; at 50.0 µM 90.5% | [11]; at 33.0 µM 97% | [11]; [18] 95% | [11]; at 50.0 µM 90.3% | [11]; at 100.0 µM 97% | [12]; at 33.0 µM 96% | [12]; at 100.0 µM 97% | [13]; at 33.0 µM 96% | [13]; at 100.0 µM 97% | [14]; at 33.0 µM 97% | [14]; at 100.0 µM 98% | [15]; at 50.0 µM 88.8% | [16]; at 33.0 µM 97% | [16]; at 100.0 µM 97%
inactive: [1]; at 1.2 µM -17% | [1]; at 3.7 µM -14% | [1]; at 11.0 µM 60% | [2]; at 1.2 µM -13% | [2]; at 3.7 µM -26% | [2]; at 11.0 µM 56% | [3]; at 1.2 µM 0% | [3]; at 3.7 µM -7% | [3]; at 11.0 µM 7% | [3]; at 33.0 µM 7% | [3]; at 100.0 µM 62% | [4]; at 1.2 µM -32% | [4]; at 3.7 µM -40% | [4]; at 11.0 µM 28% | [5]; at 1.2 µM -30% | [5]; at 3.7 µM -30% | [5]; [17] 2% | [5]; at 11.0 µM 42% | [6]; at 1.2 µM -8% | [6]; at 3.7 µM 1% | [6]; [17] -7% | [6]; at 11.0 µM 45% | [7]; at 1.2 µM -40% | [7]; at 3.7 µM -39% | [7]; at 11.0 µM 35% | [8]; [17] 1% | [9]; at 1.2 µM -12% | [9]; at 3.7 µM -23% | [9]; at 11.0 µM 42% | [10]; [17] -4% | [11]; at 1.2 µM -11% | [11]; at 3.7 µM -19% | [11]; [17] 22% | [11]; at 11.0 µM 41% | [12]; at 1.2 µM 1% | [12]; at 3.7 µM 1% | [12]; at 11.0 µM 38% | [13]; at 1.2 µM -2% | [13]; at 3.7 µM 9% | [13]; at 11.0 µM 48% | [14]; at 1.2 µM 10% | [14]; at 3.7 µM 3% | [14]; at 11.0 µM 44% | [15]; [17] -8% | [15]; [18] -3% | [16]; at 1.2 µM -6% | [16]; at 3.7 µM -16% | [16]; at 11.0 µM 53%

O=C(CCCN1CCC(Nc2ccc(F)cc2)(c2nnnn2C2CCCCC2)CC1)c1ccc(F)cc1
active: [1]; at 100.0 µM 98% | [2]; at 100.0 µM 89% | [4]; at 100.0 µM 98% | [5]; at 100.0 µM 97% | [6]; at 100.0 µM 99% | [7]; at 100.0 µM 85% | [9]; at 100.0 µM 99% | [11]; [18] 80% | [11]; at 100.0 µM 99% | [12]; at 100.0 µM 99% | [13]; at 100.0 µM 98% | [14]; at 100.0 µM 98% | [15]; at 50.0 µM 77.8% | [16]; at 100.0 µM 99%
inactive: [1]; at 1.2 µM 14% | [1]; at 3.7 µM 2% | [1]; at 11.0 µM 19% | [1]; at 33.0 µM 24% | [2]; at 1.2 µM -81% | [2]; at 3.7 µM -5% | [2]; at 11.0 µM -11% | [2]; at 33.0 µM -11% | [3]; at 1.2 µM 0% | [3]; at 3.7 µM 0% | [3]; at 11.0 µM 1% | [3]; at 33.0 µM 4% | [3]; at 100.0 µM 25% | [4]; at 1.2 µM -2% | [4]; at 3.7 µM -3% | [4]; at 11.0 µM -6% | [4]; at 33.0 µM 2% | [5]; at 1.2 µM -5% | [5]; at 3.7 µM -7% | [5]; [17] 1% | [5]; at 11.0 µM -9% | [5]; at 33.0 µM -5% | [5]; [18] 37% | [5]; at 50.0 µM 11.7% | [6]; at 1.2 µM -7% | [6]; at 3.7 µM -8% | [6]; [17] 3% | [6]; at 11.0 µM -17% | [6]; at 33.0 µM -5% | [6]; [18] 12% | [6]; at 50.0 µM 27.1% | [7]; at 1.2 µM -5% | [7]; at 3.7 µM -8% | [7]; at 11.0 µM -10% | [7]; at 33.0 µM 9% | [8]; [17] -4% | [8]; [18] 31% | [8]; at 50.0 µM 50.3% | [9]; at 1.2 µM -8% | [9]; at 3.7 µM -10% | [9]; at 11.0 µM -7% | [9]; at 33.0 µM 31% | [10]; [17] 65% | [10]; [18] 50% | [10]; at 50.0 µM 35.7% | [11]; at 1.2 µM -2% | [11]; at 3.7 µM -4% | [11]; [17] -13% | [11]; at 11.0 µM -6% | [11]; at 33.0 µM 22% | [11]; at 50.0 µM 32.9% | [12]; at 1.2 µM -6% | [12]; at 3.7 µM -6% | [12]; at 11.0 µM -9% | [12]; at 33.0 µM -1% | [13]; at 1.2 µM -3% | [13]; at 3.7 µM -6% | [13]; at 11.0 µM -8% | [13]; at 33.0 µM -6% | [14]; at 1.2 µM -1% | [14]; at 3.7 µM -1% | [14]; at 11.0 µM -4% | [14]; at 33.0 µM 7% | [15]; [17] -3% | [15]; [18] 41% | [16]; at 1.2 µM 3% | [16]; at 3.7 µM 0% | [16]; at 11.0 µM 14% | [16]; at 33.0 µM 17%

C/C(=N/NC(=S)Nc1ccccc1C)c1ccccn1
active: [5]; at 50.0 µM 78%
inactive: [1]; at 1.2 µM 2% | [1]; at 3.7 µM 9% | [1]; at 11.0 µM 15% | [1]; at 33.0 µM 17% | [1]; at 100.0 µM 7% | [2]; at 1.2 µM -11% | [2]; at 3.7 µM -10% | [2]; at 11.0 µM -9% | [2]; at 33.0 µM -10% | [2]; at 100.0 µM -8% | [3]; at 1.2 µM 3% | [3]; at 3.7 µM 6% | [3]; at 11.0 µM 13% | [3]; at 33.0 µM 14% | [3]; at 100.0 µM 4% | [4]; at 1.2 µM -6% | [4]; at 3.7 µM -10% | [4]; at 11.0 µM 4% | [4]; at 33.0 µM -22% | [4]; at 100.0 µM -5% | [5]; at 1.2 µM 1% | [5]; at 3.7 µM 5% | [5]; [17] 9% | [5]; at 11.0 µM -9% | [5]; at 33.0 µM 7% | [5]; [18] 12% | [5]; at 100.0 µM 5% | [6]; at 1.2 µM -3% | [6]; at 3.7 µM -10%
